PubChem BioAssay
Calls of active or inactive are those of the source. Unless noted, no rule for the calls is given here.

What was measured:
[1] = tested on: Wnt5a (protein binding on small-molecule microarray); experiment: small molecules binding Wnt5a protein – biophysical, small-molecule microarray, 635/667 nm fluorescence, primary screen (AID 1142); settings: 635 nm fluorescence, higher = more signal;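 also: fluorescence read at 667 nm with signal to noise per printed feature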
[2] = ATP-based viability of Huh7 replicon cells – cell-based, CellTiter-Glo luminescence, basal, 48 h, cytotoxicity control for HCV replication inhibitor project, primary screen (AID 1143); settings: higher = more signal, called active from +8 up or from −8 down;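 also: Huh7 hepatoma cells carrying a hepatitis C replication reporter with no stimulus; test concentration not given here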
[3] = Pseudomonas biofilm growth suppression – PAO1 strain, BacTiter-Glo luminescence, LB-PBS, primary screen (AID 1144); settings: P. aeruginosa PAO1 biofilm, 12 h, higher = more signal
[4] = basal CRE-LacZ reporter activity in PC12 – cell-based, unstimulated, primary screen (AID 1145); settings: no forskolin, luminescence, 4.5 h, higher = more signal, called active from +8 up or from −8 down
[5] = forskolin-driven CRE-LacZ activity in PC12 – cell-based, CRE-LacZ reporter, forskolin-stimulated, primary screen (AID 1146); settings: luminescence, 4.5 h, higher = more signal, called active from +8 up or from −8 down;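 also: PC12 cells with 6xCRE LacZ reporter stimulated by forskolin 10 µM; beta-galactosidase reporter signal reflecting CREB driven transcription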
[6] = target: Streptavidin (Streptomyces avidinii) (UniProt P22629); experiment: compounds binding control protein streptavidin – biophysical, small-molecule microarray, 635/667 nm fluorescence, artefact control for SMM compound annotation, primary screen (AID 1147); settings: higher = more signal;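 also: signal reflects streptavidin binding to arrayed compounds as a control protein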
Sequence of Streptavidin (Streptomyces avidinii) (P22629 whole entry, looked up): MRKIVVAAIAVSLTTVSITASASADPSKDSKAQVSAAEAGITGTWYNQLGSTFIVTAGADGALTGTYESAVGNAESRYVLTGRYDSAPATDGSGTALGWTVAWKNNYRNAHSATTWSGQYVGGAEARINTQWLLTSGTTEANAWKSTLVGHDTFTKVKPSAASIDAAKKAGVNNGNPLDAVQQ

[7] = probe aInhba binding on compound microarray – biochemical, small-molecule microarray, 635/667 nm fluorescence, primary screen (AID 1148); settings: higher = more signal;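 also: score merges 667nm spot fluorescence with signal-to-noise for antibody binding to printed compounds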
[8] = target: Torsin-1A (Homo sapiens) (UniProt O14656); experiment: TOR1A wild-type binding on microarray – cell lysate, small-molecule microarray, lysate, 635/667 nm, primary screen (AID 1149); settings: COS7 hTOR1A-WT lysate, 635 nm fluorescence, higher = more signal
Sequence of Torsin-1A (Homo sapiens) (O14656 whole entry, looked up): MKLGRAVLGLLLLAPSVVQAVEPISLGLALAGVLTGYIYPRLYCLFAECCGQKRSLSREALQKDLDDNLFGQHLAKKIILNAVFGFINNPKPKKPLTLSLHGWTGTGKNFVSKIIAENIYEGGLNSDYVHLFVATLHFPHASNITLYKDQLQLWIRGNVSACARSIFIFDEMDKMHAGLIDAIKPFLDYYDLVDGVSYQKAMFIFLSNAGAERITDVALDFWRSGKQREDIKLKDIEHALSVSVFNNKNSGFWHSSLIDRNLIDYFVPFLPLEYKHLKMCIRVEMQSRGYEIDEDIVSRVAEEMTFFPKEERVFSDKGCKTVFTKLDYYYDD

[9] = target: Torsin-1A (Homo sapiens) (UniProt O14656); experiment: torsin A mutant lysate binding on microarrays – cell lysate, small-molecule microarray, COS7 lysate, 635/667 nm fluorescence, primary screen (AID 1150); settings: COS7 hTOR1A mutant lysate, 635 nm fluorescence, higher = more signal;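 also: score pools 667 nm emission and signal to noise measuring lysate protein binding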
[10] = tested on: Sonic hedgehog protein (Shh); experiment: Sonic hedgehog microarray binding compounds – biochemical, small-molecule microarray, 635/667 nm fluorescence, primary screen (AID 1151); settings: 635 nm fluorescence, higher = more signal;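 also: Shh protein binding to compounds spotted on small-molecule microarray slides; score combines spot fluorescence intensity with signal-to-noise across triplicate slides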
[11] = optical density shifts of acrAB sulA E. coli – strain DRC41, OD650, 48 h, E. coli filamentation inducer project, primary screen (AID 1152); settings: higher = more signal, called active from +8 up or from −8 down;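 also: E. coli MC1000 strain DRC41 lacking acrAB efflux pump and sulA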
[12] = probe aLefty1 binding on compound microarray – biochemical, small-molecule microarray, 635/667 nm fluorescence, primary screen (AID 1153); settings: higher = more signal;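 also: score merges spot fluorescence with signal-to-noise ratio from the scanned slide images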
[13] = plasmodial surface anion channel blockers, osmotic lysis – cell-based, P. falciparum Indochina, OD700, 1 h, primary screen (AID 1154); settings: P. falciparum Indochina infected RBC osmotic lysis, higher = more signal, called active from +8 up or from −8 down
[14] = plasmodial surface anion channel blockers, osmotic lysis – cell-based, P. falciparum Indochina, OD700, 2 h, primary screen (AID 1155);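 also: lysis reports solute entry through the parasite surface anion channel PSAC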; settings: P. falciparum Indochina infected erythrocytes, higher = more signal, called active from +8 up or from −8 down
[15] = changes in parasitized red cell lysis, either direction – P. falciparum Indochina, OD700, 3 h, PSAC antagonist project, primary screen (AID 1156); settings: P. falciparum-infected erythrocytes, osmotic lysis, higher = more signal, called active from +8 up or from −8 down
[16] = plasmodial surface anion channel blockers, osmotic lysis – cell-based, P. falciparum Indochina, OD700, 18 h, primary screen (AID 1157); settings: P. falciparum Indochina infected erythrocytes, osmotic lysis OD700, 18 h; higher = more signal, called active from +8 up or from −8 down
[17] = S6 kinase pathway phospho-S6 level changes – cell-based, A549, cytoblot, luminescence, serum-stimulated, primary screen (AID 1158); settings: 5 h, higher = more signal;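 also: serum-stimulated A549 lung adenocarcinoma cells; signal is phosphorylated S6 detected by cytoblot immunostaining with HRP secondary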
[18] = target: NADPH oxidase 2 (Homo sapiens) (UniProt P04839); experiment: compounds shifting NOX2 Amplex Red fluorescence – cell-based, HEK293-NOX2, PMA-stimulated, NOX inhibitor project, primary screen (AID 1159); settings: 45 min, higher = more signal, called active from +8 up or from −8 down; also: test concentration not given here
Sequence of NADPH oxidase 2 (Homo sapiens) (P04839 whole entry, looked up): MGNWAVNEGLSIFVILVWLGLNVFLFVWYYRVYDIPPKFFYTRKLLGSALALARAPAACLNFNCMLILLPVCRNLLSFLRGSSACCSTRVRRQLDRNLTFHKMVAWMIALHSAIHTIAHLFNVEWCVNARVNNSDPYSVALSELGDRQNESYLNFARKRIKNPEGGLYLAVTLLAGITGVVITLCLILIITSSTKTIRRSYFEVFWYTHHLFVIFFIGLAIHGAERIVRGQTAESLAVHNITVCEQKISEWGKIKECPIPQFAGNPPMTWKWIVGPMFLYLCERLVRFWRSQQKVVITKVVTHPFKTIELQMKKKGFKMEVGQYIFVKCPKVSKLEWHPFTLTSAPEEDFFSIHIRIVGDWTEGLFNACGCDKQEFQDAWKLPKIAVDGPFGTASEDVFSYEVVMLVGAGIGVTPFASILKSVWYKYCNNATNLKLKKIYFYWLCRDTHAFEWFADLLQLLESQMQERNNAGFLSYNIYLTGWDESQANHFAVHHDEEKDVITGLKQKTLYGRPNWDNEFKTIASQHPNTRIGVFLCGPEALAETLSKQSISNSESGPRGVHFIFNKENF

[19] = target: NADPH oxidase 4 (Homo sapiens) (UniProt Q9NPH5); experiment: compounds shifting NOX4 Amplex Red fluorescence – cell-based, HEK293-NOX4, tetracycline-induced, NOX inhibitor project, primary screen (AID 1160); settings: HEK293-NOX4, Amplex Red H2O2 fluorescence, 45 min; higher = more signal, called active from +8 up or from −8 down
Sequence of NADPH oxidase 4 (Homo sapiens) (Q9NPH5 whole entry, looked up): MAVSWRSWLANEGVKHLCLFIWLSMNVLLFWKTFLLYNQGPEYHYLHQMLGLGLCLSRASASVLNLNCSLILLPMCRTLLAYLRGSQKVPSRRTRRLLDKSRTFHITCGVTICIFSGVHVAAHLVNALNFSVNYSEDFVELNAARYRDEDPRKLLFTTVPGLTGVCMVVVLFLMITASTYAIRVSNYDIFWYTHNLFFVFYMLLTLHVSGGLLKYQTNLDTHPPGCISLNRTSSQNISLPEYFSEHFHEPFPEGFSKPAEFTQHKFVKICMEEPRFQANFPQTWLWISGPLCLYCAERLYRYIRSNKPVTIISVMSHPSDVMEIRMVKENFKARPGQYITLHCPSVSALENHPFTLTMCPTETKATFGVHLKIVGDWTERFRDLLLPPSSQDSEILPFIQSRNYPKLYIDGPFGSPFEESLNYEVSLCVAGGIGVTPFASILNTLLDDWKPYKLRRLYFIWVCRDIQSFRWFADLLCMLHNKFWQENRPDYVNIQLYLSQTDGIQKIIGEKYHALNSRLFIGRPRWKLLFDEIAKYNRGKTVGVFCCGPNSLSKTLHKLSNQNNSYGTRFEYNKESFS

[20] = target: NADPH oxidase 5 (Homo sapiens) (UniProt Q96PH1); experiment: compounds shifting NOX5 Amplex Red fluorescence – cell-based, HEK293-NOX5, NOX inhibitor project, primary screen (AID 1161); settings: HEK293-NOX5, ionomycin, 45 min, higher = more signal
Sequence of NADPH oxidase 5 (Homo sapiens) (Q96PH1 whole entry, looked up): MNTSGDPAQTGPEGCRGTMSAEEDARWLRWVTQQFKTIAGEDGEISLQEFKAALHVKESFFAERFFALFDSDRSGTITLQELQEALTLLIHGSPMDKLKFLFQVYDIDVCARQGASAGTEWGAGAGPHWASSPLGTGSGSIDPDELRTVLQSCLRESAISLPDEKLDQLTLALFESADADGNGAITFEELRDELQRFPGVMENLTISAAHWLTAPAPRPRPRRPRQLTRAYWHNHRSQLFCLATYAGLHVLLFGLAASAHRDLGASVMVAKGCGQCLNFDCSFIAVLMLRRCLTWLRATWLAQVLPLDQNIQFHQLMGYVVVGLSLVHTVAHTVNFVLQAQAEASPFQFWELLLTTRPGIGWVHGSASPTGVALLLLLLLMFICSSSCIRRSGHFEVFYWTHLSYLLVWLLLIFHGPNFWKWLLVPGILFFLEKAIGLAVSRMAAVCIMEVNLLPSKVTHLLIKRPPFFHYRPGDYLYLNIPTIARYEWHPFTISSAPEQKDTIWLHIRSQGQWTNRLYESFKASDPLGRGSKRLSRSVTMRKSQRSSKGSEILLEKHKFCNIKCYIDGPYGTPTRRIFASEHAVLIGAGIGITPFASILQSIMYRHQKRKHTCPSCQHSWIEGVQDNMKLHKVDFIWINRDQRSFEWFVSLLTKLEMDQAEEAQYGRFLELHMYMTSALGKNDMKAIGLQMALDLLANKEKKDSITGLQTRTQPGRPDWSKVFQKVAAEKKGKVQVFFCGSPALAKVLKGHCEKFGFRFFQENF

| Structure (SMILES) | composite z-score [1] | z-score [2] | z-score [3] | z-score [4] | z-score [5] | composite z-score [6] | composite z-score [7] | composite z-score [8] | composite z-score [9] | composite z-score [10] | z-score [11] | composite z-score [12] | z-score [13] | z-score [14] | z-score [15] | z-score [16] | z-score [17] | z-score [18] | z-score [19] | z-score [20] |
| --- | --- | --- | --- | --- | --- | --- | --- | --- | --- | --- | --- | --- | --- | --- | --- | --- | --- | --- | --- | --- |
| Cc1ccc(S[C@]2(C(=O)O)CC(=O)N(C(C)C)[C@@H]2c2ccc(CO)cc2)cc1 | -0.201 | -2.62 (inactive) | -2.2 (inactive) | -0.206 (inactive) | -0.244 (inactive) | -0.186 | -0.147 | -0.366 | 1.12 | -0.317 | 1.99 (inactive) | -0.668 | 1.05 (inactive) | -0.354 (inactive) | -1.28 (inactive) | -0.951 (inactive) | 2.66 | 0.149 (inactive) | -0.716 (inactive) | -0.877 |
| CCN(CC)c1ccc(N2CC=CC34O[C@@H]5/C=C\CCC(C)OC(=O)C5[C@H]3C(=O)N(CCCCCO)[C@@H]4C2=O)cc1 (stereo not given in full) | -0.408 | 0.16 (inactive) | 1.24 (inactive) | 1.16 (inactive) | -0.418 (inactive) | -1.1 | -0.016 | -1.47 | -1.59 | -0.0874 | -0.0949 (inactive) | -0.147 | -0.062 (inactive) | -0.928 (inactive) | -0.356 (inactive) | -0.427 (inactive) | 0.414 | -0.0453 (inactive) | -0.419 (inactive) | 0.779 |
| CC#CC(=O)Oc1ccc(Br)cc1C=CC(=O)OCC | -0.0465 | -2.98 (inactive) | 0.0278 (inactive) | 1.81 (inactive) | 32.2 (active) | 0.119 | 0.248 | -0.0177 | -0.329 | 0.247 | -1.17 (inactive) | 0.0386 | 25.5 (active) | 7.06 (inactive) | -0.189 (inactive) | 1.37 (inactive) | -0.27 | -1.86 (inactive) | -2.68 (inactive) | 0.227 |
| CC[C@@H]1C=C(C(=O)O)[C@H](c2cccc3ccccc23)N1S(=O)(=O)c1ccc(C)cc1 | 0.0605 | -0.0086 (inactive) | 0.235 (inactive) | -0.723 (inactive) | 0.754 (inactive) | 0.985 | -0.128 | 0.224 | 0.331 | -0.173 | -0.453 (inactive) | 0.0774 | 1.26 (inactive) | 1.2 (inactive) | -0.129 (inactive) | 0.708 (inactive) | -0.769 | 0.338 (inactive) | -0.931 (inactive) | 0.133 |
| COCCOC(=O)N1C(=O)[C@@]2(c3cc(C#CC4(O)CCCCCC4)ccc31)[C@H](c1ccccc1OCCO)N1[C@H](c3ccccc3)[C@H](c3ccccc3)OC(=O)[C@H]1[C@@H]2C(=O)N1CCc2cc(OC)c(OC)cc2C1 | 0.305 | -3.17 (inactive) | -0.665 (inactive) | -1.29 (inactive) | 1.03 (inactive) | 0.738 | -0.0496 | 0.0651 | 0.336 | 1.11 | 0.109 (inactive) | 0.379 | 2.53 (inactive) | 0.888 (inactive) | 0.467 (inactive) | 0.773 (inactive) | 0.495 | 1.25 (inactive) | 0.534 (inactive) | 1.82 |
| C=CCC(OC(C)=O)[C@@H]1[C@@H](N(Cc2ccc(-c3ccccc3)cc2)C(=O)Cc2ccc(F)cc2)c2cc(OCCCO)ccc2N1C(=O)c1ccc2ccccc2c1 (stereo not given in full) | -0.121 | 0.0038 (inactive) | 0.197 (inactive) | 0.819 (inactive) | 0.601 (inactive) | -0.0075 | 0.0464 | -0.287 | -0.0056 | 0.627 | 0.185 (inactive) | 0.193 | -0.0408 (inactive) | 0.345 (inactive) | -0.348 (inactive) | 0.703 (inactive) | -0.0772 | 0.719 (inactive) | 0.587 (inactive) | 1.82 |
| C[C@H]1C2[C@H](Cc3ccccc3)NC(=O)[C@]23C(=O)NCC(=O)N2CCC[C@H]2C(=O)NC/C=C/CCC/C=C/C3[C@@H]2O[C@]12C (stereo not given in full) | -0.376 | -1.02 (inactive) | 0.785 (inactive) | 1.32 (inactive) | -1.25 (inactive) | -1.3 | -0.179 | -0.793 | -0.333 | 0.468 | 1.38 (inactive) | -0.103 | 1.44 (inactive) | -0.0812 (inactive) | 0.391 (inactive) | 0.133 (inactive) | 0.781 | 1.61 (inactive) | -0.66 (inactive) | 1.88 |
| CC(C)(C)OC(=O)CC[C@]1(C(=O)NCCN2CCOCC2)COC(c2ccc(OCCCO)cc2)=N1 | 0.681 | -0.102 (inactive) | -0.192 (inactive) | 0.157 (inactive) | -0.168 (inactive) | 0.344 | 0.0227 | 0.717 | 1.37 | 0.998 | 1.04 (inactive) | 0.319 | 18.7 (active) | 2.01 (inactive) | 0.0229 (inactive) | 0.791 (inactive) | -0.395 | -2.08 (inactive) | 0.08 (inactive) | -0.137 |
